Where “and” joins values, the source holds several entries; their conditions need not be identical. Identical values can stand only once. Records with an inconclusive call do not appear. Where a call stands in place of a potency, no number is given. Calls of active or inactive are those of the source. Unless noted, calls follow the shape of the dose curve; as a rule, active = well fitted curve in the direction sought with a large enough effect; inconclusive = small, poorly fitted or top-dose-only effect, or another doubt; inactive = no such curve, though single readings can be large; an effect the other way counts as inactive or inconclusive.
Assays:
[1] = target: alpha-glucosidase (Oryza sativa, rice) (UniProt Q653V4); test: Counterscreen for Glucocerebrosidase Inhibitors: qHTS Assay for Rice alpha-Glucosidase at pH 5.0 (AID 997)
Method in brief: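 Endpoint fluorogenic assay at pH 5.0: compounds (0.7 nM to 77 uM) titrated against 4 nM rice enzyme and 400 uM 4-MU-alpha-glucoside for 20 min at room temperature; NaOH/glycine stop, read ex 365/em 440 nm, Hill-fitted AC50.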

[2] = target: Alpha-galactosidase (Coffea arabica) (UniProt Q42656); test: Counterscreen for Glucocerebrosidase Inhibitors: qHTS Assay for Coffee Bean alpha-Galactosidase at pH 5.9 (AID 998)
Sequence of Alpha-galactosidase (Coffea arabica) (Q42656 whole entry, looked up): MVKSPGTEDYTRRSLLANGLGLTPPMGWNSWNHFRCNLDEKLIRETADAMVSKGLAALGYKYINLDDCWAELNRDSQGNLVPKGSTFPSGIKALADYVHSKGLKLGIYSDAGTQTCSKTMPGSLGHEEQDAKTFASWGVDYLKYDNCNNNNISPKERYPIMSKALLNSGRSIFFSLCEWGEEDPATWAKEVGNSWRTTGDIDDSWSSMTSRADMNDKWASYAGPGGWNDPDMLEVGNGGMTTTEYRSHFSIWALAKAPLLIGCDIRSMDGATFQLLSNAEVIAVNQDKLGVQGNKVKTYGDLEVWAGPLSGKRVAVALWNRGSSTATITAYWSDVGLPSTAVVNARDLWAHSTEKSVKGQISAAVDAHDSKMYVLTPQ
Method in brief: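 Enzyme 2 nM + cpd (0.7 nM–77 uM titration) + 4-MU-alpha-Gal 80 uM, pH 5.9 citrate/Tween-20, RT 20 min, NaOH/glycine stop pH 10, fluor 365/440. Normalized to no-enzyme and full-activity controls; Hill-fit AC50.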

[3] = Validation of Assay for Modulators of Lamin A Splicing (AID 1459; active = well fitted curve in the direction sought with a large enough effect in the signal ratio; the % refers to the signal ratio;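 also: cells exposed to compound for two days before reading; ratio rise marks activators and ratio drop marks inhibitors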)
Method in brief: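 S3 HeLa cells stably expressing a lamin A-EGFP splicing minigene and DsRed2 were seeded at 600 cells/well in Opti-MEM with 2% FBS, pin-dosed, and incubated 48 hrs at 37 °C, 5% CO2. Laser-scanning cytometry (488 nm) gave GFP/RFP total intensity ratio.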

[4] = qHTS Assay for Lipid Storage Modulators (AID 1519; calls by dose curve); settings: Drosophila S3 cells, BODIPY lipid droplet/cell ratio, laser cytometry, cells loaded with oleic acid
Method in brief: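 Cells seeded at 5,000 per well were treated with compounds over a concentration series and loaded with oleic acid (400 uM, as added). Lipid droplet fluorescence (488 nm excitation, 500-530 nm channel) was read by laser-scanning cytometry and normalized to 20 uM Triacsin C.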

[5] = target: DNA repair nuclease/redox regulator APEX1 (Homo sapiens) (UniProt P27695); test: qHTS Validation Assay for Inhibitors of the Human Apurinic/apyrimidinic Endonuclease 1 (APE1) (AID 1705;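 also: TAMRA fluorescence gain over two minutes as APE1 cuts a quenched THF abasic duplex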)
Sequence of DNA repair nuclease/redox regulator APEX1 (Homo sapiens) (P27695 whole entry, looked up): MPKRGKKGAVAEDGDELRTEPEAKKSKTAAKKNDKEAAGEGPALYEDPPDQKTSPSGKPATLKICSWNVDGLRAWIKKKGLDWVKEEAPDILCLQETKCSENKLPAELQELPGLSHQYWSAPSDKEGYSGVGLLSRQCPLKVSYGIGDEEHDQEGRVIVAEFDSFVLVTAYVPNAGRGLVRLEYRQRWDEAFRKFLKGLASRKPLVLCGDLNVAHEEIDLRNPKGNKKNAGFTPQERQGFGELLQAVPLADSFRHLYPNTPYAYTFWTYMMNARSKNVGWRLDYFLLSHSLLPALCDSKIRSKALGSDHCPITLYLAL
Method in brief: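 Human APE1 was preincubated with compound for 15 min at room temperature, then 50 nM (final) THF-abasic double-stranded DNA substrate bearing 5'-TAMRA and 3'-BHQ-2 was added. Incision-driven fluorescence rise (ex 525/em 598 nm) was read kinetically.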

[6] = Counterscreen for APE1 Inhibitors: Fluorescent Dye Displacement Validation Assay (AID 1707)
Method in brief: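 Reaction mixture of 250 nM Thiazole Orange and 50 nM double-stranded abasic-site DNA was dispensed, compounds were pin-transferred, and fluorescence was read at endpoint (480 nm ex, 540 nm em). Reduced fluorescence indicated dye displacement by DNA binding.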

[7] = target: Endonuclease 4 (Escherichia coli (strain K12)) (UniProt P0A6C1); test: Counterscreen for APE1 Inhibitors: qHTS Validation Assay for Inhibitors of Endonuclease IV (AID 1708)
Method in brief: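 Read-out: fluorescence rise (ex 525/em 598 nm) from incision of a TAMRA/BHQ-2 double-stranded THF abasic-site substrate (50 nM), measured kinetically; third-minus-first read difference gave reaction progress. Enzyme 2 nM.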

[8] = qHTS for differential inhibitors of proliferation of Plasmodium falciparum line 7G8 (AID 1815);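 also: parasite growth measured after three days of incubation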; also: potency is read from the fitted curve at half-maximal effect
[9] = qHTS for differential inhibitors of proliferation of Plasmodium falciparum line GB4 (AID 1816); settings: Potency: Plasmodium falciparum GB4 proliferation inhibition;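 also: parasite growth measured after 72 h incubation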; also: potency is read from the fitted curve at half-maximal effect
[10] = measured here: cell count channel max response
[11] = measured here: lipid channel max response

Row | Structure (SMILES) | outcome [1] | outcome [2] | outcome [3] | activity change, negative = inhibition ([4]; at 57.5 µM (top of the series)) | max response [4, 10] | max response [4, 11] | Potency [5] | Potency [6] | Potency [7] | Potency [8] | Potency [9] | activity change, negative = inhibition ([4]; at 25.7 µM (top of the series))
1 | c1ccc2sc(C3(N4CCCCC4)CCCCC3)cc2c1 | inactive | inactive | inactive | -6.45% (inactive) and -1.27% (inactive) | -3.55% and -30.8% | 4.98% and -30.4% | inactive | inactive | inactive | 10 µM (active) | 11.2 µM (active) | 
2 | NCCc1c[nH]c2ccc(O)cc12 | inactive | inactive | inactive | 0.919% (inactive) | -5.09% and -12.1% | -6.32% and -9.72% | inactive |  |  | inactive | inactive | -0.711% (inactive)
3 | CS(=N)(=O)CC[C@H](N)C(=O)O (stereo partly specified) |  |  | inactive | -1.65% (inactive) | 43.8% | 40.4% | inactive |  |  | inactive | inactive | 
4 | C=CCN1CC[C@]23CCCCC2[C@H]1Cc1ccc(O)cc13 (stereo partly specified) |  |  | inactive |  |  |  | inactive |  | inactive | 11.2 µM (active) | 11.2 µM (active) | 
5 | CCCCc1ccc(C(=O)O)nc1 | inactive | inactive | inactive | 1.57% (inactive) | 0.85% and 4.91% | -1.53% and 6.42% | inactive | inactive |  | inactive | inactive | -2.75% (inactive)
6 | O=C1CCCN1CC#CCN1CCCC1 | inactive | inactive | inactive | 5.07% (inactive) and 8.93% (inactive) and 0.711% (inactive) | 5.66% and 4.2% and 20.8% | 13% and 25.8% and 21.1% | inactive |  | inactive | inactive | inactive | 
7 | Oc1ccc2c3c1O[C@H]1c4[nH]c5c(c4C[C@@]4(O)[C@@H](C2)N(CC2CC2)CC[C@]314)C[C@@]1(O)[C@H]2Cc3ccc(O)c4c3[C@@]1(CCN2CC1CC1)[C@H]5O4 |  |  | inactive | -0.289% (inactive) | -23.9% | -23.6% | inactive |  |  |  | 15.8 µM (active) | 
8 | CCCN1CCC[C@H](c2cccc(O)c2)C1 | inactive | inactive | inactive |  |  |  | inactive | inactive | inactive |  | 14.1 µM (active) | 
9 | NCc1cc(=O)[nH]o1 | inactive | inactive | inactive | -0.672% (inactive) | 5.31% | 4.46% | inactive |  | inactive | inactive | inactive | 
10 | C[C@]12CCC3C(CC[C@H]4C[C@H](O)CC[C@]34C)C1CC[C@@H]2C(=O)CO (stereo partly specified) |  |  | inactive |  |  |  | inactive | inactive | inactive | 7.94 µM (active) | 14.1 µM (active) | 
11 | NC(CCP(=O)(O)O)C(=O)O (stereo unspecified) |  |  | inactive | 2.25% (inactive) | 14.5% | 18.2% | inactive | inactive |  | inactive | inactive | 

Source: PubChem BioAssay (NCATS)
